Records with an inconclusive call do not appear. Where a call stands in place of a potency, no number is given. A number with no mark means an inactive call. Active and inactive are the calls of the source. Unless noted, the call rests on the fitted dose curve; in most records, active means well fitted curve in the direction sought with a large enough effect; inconclusive means small, poorly fitted or top-dose-only effect, or another doubt; inactive means no such curve, though single readings can be large; an effect the other way counts as inactive or inconclusive.
Legend:
[1] = qHTS Assay for Identification of Small Molecule Agonists for Hypoxia Response Element Signaling Pathway (AID 914; active means well fitted activation curve with a large enough effect in the signal ratio, with a control signal flat, not every such curve was filed as active; the % refers to the signal ratio); conditions: ME-180 (cervical carcinoma) HRE-bla reporter, beta-lactamase ratio, CoCl2, 17 h; activation: hits give high values
Method in brief: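 AC50 values come from titration-series %Activity, taken as the 460/530nm ratio of CCF4 fluorescence (excitation 405nm). CellSensor HRE-bla ME-180 cells were treated 17 hours at 37 C with compound plus an EC50 level of CoCl2.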

[2] = target: Cytochrome P450 2C9 (Homo sapiens) (UniProt P11712); test: qHTS Assay for Inhibitors and Substrates of Cytochrome P450 2C9 (AID 883); further: nearly all actives have a fitted effect of over 60% in size; further: potency means the concentration at half of the fitted maximal effect
Sequence of Cytochrome P450 2C9 (Homo sapiens) (P11712 whole entry, looked up): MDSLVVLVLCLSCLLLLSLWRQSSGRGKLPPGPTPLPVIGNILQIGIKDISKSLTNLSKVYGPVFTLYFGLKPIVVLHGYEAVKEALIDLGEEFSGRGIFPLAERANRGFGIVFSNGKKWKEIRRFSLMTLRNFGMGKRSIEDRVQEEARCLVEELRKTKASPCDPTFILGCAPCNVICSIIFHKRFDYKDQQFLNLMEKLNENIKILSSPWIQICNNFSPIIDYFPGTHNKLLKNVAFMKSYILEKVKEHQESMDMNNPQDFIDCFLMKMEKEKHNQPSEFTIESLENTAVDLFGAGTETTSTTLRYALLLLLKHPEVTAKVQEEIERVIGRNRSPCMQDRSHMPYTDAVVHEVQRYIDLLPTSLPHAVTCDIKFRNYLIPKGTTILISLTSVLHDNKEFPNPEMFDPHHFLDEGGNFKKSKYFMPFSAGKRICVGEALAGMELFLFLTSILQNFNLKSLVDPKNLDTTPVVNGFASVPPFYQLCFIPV
Method in brief: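 10nM CYP2C9 + 100uM Luciferin-H (=KM), 25mM KPO4; cpd 10 min 37C; NADPH regen, 60 min 37C; stop/detect with P450 Glo-Buffer 20 min; luminescence. Norm. to 57uM sulphaphenazole as full inhibition.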

[3] = target: Cytochrome P450 3A4 (Homo sapiens) (UniProt P08684); test: qHTS Assay for Inhibitors and Substrates of Cytochrome P450 3A4 (AID 884); further: nearly all actives have a fitted effect of over 50% in size; further: potency means the concentration at half of the fitted maximal effect
Sequence of Cytochrome P450 3A4 (Homo sapiens) (P08684 whole entry, looked up): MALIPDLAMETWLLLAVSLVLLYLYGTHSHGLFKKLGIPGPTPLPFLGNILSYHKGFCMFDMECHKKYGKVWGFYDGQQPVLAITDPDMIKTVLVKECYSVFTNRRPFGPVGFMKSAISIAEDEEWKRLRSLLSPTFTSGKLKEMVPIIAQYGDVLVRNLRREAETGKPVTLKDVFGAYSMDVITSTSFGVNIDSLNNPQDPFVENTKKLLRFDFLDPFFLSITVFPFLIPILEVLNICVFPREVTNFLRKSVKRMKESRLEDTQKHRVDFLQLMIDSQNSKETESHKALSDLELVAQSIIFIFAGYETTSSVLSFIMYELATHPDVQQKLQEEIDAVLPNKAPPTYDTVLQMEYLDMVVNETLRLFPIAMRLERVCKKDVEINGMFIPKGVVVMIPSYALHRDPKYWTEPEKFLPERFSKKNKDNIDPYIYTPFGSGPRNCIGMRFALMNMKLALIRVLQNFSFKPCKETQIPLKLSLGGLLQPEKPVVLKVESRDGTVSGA
Method in brief: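 20 nM human CYP3A4 with 25 uM Luciferin-PPXE (at KM) in 200 mM KPO4, preincubated 10 min with compound; NADPH regeneration started a 60 min RT reaction. Luciferin detected by luminescence, normalized to 57 uM ketoconazole as full inhibition.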

[4] = qHTS Assay for Identification of Small Molecule Antagonists for Thrombopoietin (TPO) Signaling Pathway (AID 918); conditions: TPO-dependent cell signaling reporter, antagonist mode; further: potency means the concentration at half of the fitted maximal effect; nearly all actives have a fitted effect of over 60% in size
Method in brief: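 Murine Ba/F3 cells expressing human TPO receptor and a Glycoprotein IIb promoter-luciferase reporter, IL-3-starved overnight, treated with compound plus TPO at EC50 (26 pM final). After 24 h at 37 C, luminescence read to detect inhibitors.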

[5] = target: ATP-dependent 6-phosphofructokinase (Trypanosoma brucei brucei) (UniProt O15648); test: qHTS Assay to Find Inhibitors of T. brucei phosphofructokinase: hit validation (AID 492961)
Sequence of ATP-dependent 6-phosphofructokinase (Trypanosoma brucei brucei) (O15648 whole entry, looked up): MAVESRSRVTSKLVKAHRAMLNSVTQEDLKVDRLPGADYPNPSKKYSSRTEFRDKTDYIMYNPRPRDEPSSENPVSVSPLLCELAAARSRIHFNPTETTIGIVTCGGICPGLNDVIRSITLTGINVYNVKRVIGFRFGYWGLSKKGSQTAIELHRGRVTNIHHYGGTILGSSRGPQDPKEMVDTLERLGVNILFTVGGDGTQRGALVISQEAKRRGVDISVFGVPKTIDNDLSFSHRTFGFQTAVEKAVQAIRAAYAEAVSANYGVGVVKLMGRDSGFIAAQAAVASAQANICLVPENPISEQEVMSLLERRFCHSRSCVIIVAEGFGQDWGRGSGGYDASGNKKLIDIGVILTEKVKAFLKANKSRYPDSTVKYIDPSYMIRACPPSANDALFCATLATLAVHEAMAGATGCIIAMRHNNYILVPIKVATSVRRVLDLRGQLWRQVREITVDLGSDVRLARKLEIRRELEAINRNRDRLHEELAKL
Method in brief: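 Luminescence from ADP-Glo reports ADP generated as T. brucei PFK (1.25 nM) phosphorylates 0.5 mM fructose-6-phosphate using 0.1 mM ATP. Reactions ran 45 min at room temperature, pH 8.0.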

[6] = qHTS profiling for inhibitors of Plasmodium falciparum proliferation (AID 504749); further: potency means the concentration at half of the fitted maximal effect; on all read-outs here: nearly all actives have a fitted effect of over 60% in size; conditions: P. falciparum in erythrocytes, SYBR Green DNA, 72 h; for activity, negative = inhibition: at 28.7 µM (top of the series)
Method in brief: (§1)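 P. falciparum-infected erythrocytes (0.3% parasitemia, 2.5% hematocrit) incubated with compound 72 h at 37 C, 5% CO2. Parasite DNA detected by SYBR Green after lysis, overnight at room temperature; normalised to 0.29 uM artemisinin and DMSO.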

AS120 = test: as above; conditions: P. falciparum in erythrocytes, SYBR Green DNA, 72 h; series mostly up to 28.7 µM
Method in brief: as §1

ATS95 = test: as above; conditions: P. falciparum in erythrocytes, SYBR Green DNA, 72 h; series mostly up to 28.7 µM
Method in brief: as §1

CP203 = test: as above; conditions: P. falciparum in erythrocytes, SYBR Green DNA, 72 h; series mostly up to 28.7 µM
Method in brief: as §1

CP217 = test: as above; conditions: P. falciparum in erythrocytes, SYBR Green DNA, 72 h; series mostly up to 28.7 µM
Method in brief: as §1

CP238 = test: as above; conditions: P. falciparum in erythrocytes, SYBR Green DNA, 72 h; series mostly up to 28.7 µM
Method in brief: as §1

CP252 = test: as above; conditions: P. falciparum in erythrocytes, SYBR Green DNA, 72 h; series mostly up to 28.7 µM
Method in brief: as §1

CP265 = test: as above; conditions: P. falciparum in erythrocytes, SYBR Green DNA, 72 h; series mostly up to 28.7 µM
Method in brief: as §1

DFO2036 = test: as above; conditions: P. falciparum in erythrocytes, SYBR Green DNA, 72 h; series mostly up to 28.7 µM
Method in brief: as §1

DIV30 = test: as above; conditions: P. falciparum in erythrocytes, SYBR Green DNA, 72 h; series mostly up to 28.7 µM
Method in brief: as §1

N140 = test: as above; conditions: P. falciparum in erythrocytes, SYBR Green DNA, 72 h; series mostly up to 28.7 µM
Method in brief: as §1

P94_40 = test: as above; conditions: P. falciparum in erythrocytes, SYBR Green DNA, 72 h; series mostly up to 28.7 µM
Method in brief: as §1

PAD = test: as above; conditions: P. falciparum in erythrocytes, SYBR Green DNA, 72 h; series mostly up to 28.7 µM
Method in brief: as §1

PC26 = test: as above; conditions: P. falciparum in erythrocytes, SYBR Green DNA, 72 h; series mostly up to 28.7 µM
Method in brief: as §1

W2 = test: as above; conditions: P. falciparum in erythrocytes, SYBR Green DNA, 72 h; series mostly up to 28.7 µM
Method in brief: as §1

## O=C(O)/C=C\c1cnc[nH]1
[1]
  activation: -4.56%

## O=C(O)CCCC[C@H]1CCSS1
[2]
  Potency: inactive

## CSc1nc(N)c2ncn([C@@H]3O[C@@H](COP(=O)(O)OP(=O)(O)OP(=O)(O)O)[C@@H](O)[C@H]3O)c2n1
[2]
  Potency: inactive
[3]
  Potency: inactive

## CN1CCc2cc(Cl)c(O)cc2[C@H](c2ccccc2)C1
[3]
  Potency: inactive
[1]
  activation: -21.3%

## Cc1cccc(C)c1OC[C@@H](N)C(C)C
[1]
  activation: -2.64%

## O=[N+]([O-])c1ccc(CSc2ncnc3c2ncn3[C@@H]2O[C@@H](CO)[C@@H](O)[C@H]2O)cc1
[3]
  Potency: inactive

## O=C1O/C(=C\Br)CC[C@@H]1c1cccc2ccccc12
[4]
  Potency: 10 µM (active)

## N=c1ccn2c(n1)O[C@@H]1[C@@H](O)[C@H](CO)O[C@H]12
[2]
  Potency: inactive

## Oc1ccc([C@@H]2CNCc3sccc32)cc1O
[4]
  Potency: 12.6 µM (active)

## Nc1ncnc2c1ncn2[C@@H]1CCCO1
[2]
  Potency: inactive
[1]
  activation: -13.1%

## O=C1OC(=O)[C@@H]2[C@@H]1[C@@H]1CC[C@H]2O1
[2]
  Potency: inactive

## CC(C)N(Cc1ccccc1)S(=O)(=O)c1n[nH]c(C(C)(C)C)n1
[2]
  Potency: 3.98 µM (active)

## CN(CCc1ccccn1)c1ccc2c(c1)Cc1ccccc1-2
[3]
  Potency: 2.51 µM (active)

## CN(C)C(=O)/N=N\C(=O)N(C)C
[4]
  Potency: 10 µM (active)

## CCNC(=O)[C@@H]1O[C@@H](n2cnc3c(NCc4ccccc4)ncnc32)[C@@H](O)[C@H]1O
[2]
  Potency: inactive

## COc1cc(Cl)c(CC(=O)c2c[nH]c3ccccc23)cc1OC
[3]
  Potency: 2.51 µM (active)

## O=C(O)CCCCCC[C@@H]1C(=O)NC(=O)N1CC[C@@H](O)C1CCCCC1
[2]
  Potency: inactive

## NC(N)=Nc1nc2ccc([N+](=O)[O-])cc2[nH]1
[3]
  activity change, negative = inhibition: 107% [at 11.4 µM]

## C=C1CC[C@H](O)C/C1=C/C=C1\CCC[C@]2(C)[C@H]1CC[C@H]2[C@@H](C)CCCC(C)C
[1]
  activation: -0.192%

## N[C@H](Cc1ccc(O)c(I)c1)C(=O)O
[2]
  Potency: inactive

## Cc1cnc(CNc2nc(-c3cccnc3)nc3ccccc23)cn1
[3]
  Potency: 3.98 µM (active)

## O=C(N/N=C\c1ccc2c(c1)CCC2)c1ccccc1O
[2]
  Potency: inactive

## N[C@@H](C(=O)O)[C@@H]1C[C@H]1C(=O)O
[2]
  Potency: inactive

## Cc1sc2ccccc2[n+]1CCC(=O)O
[1]
  activation: -2.73%

## O=c1[nH]c2[nH]c(=S)[nH]c(=S)c2[nH]1
[2]
  Potency: 1.26 µM (active)

## CCCCC[C@@H](O)[C@@H]1C(=O)O[C@@H](C)[C@@H](O)\C=C/C=C\C=C/C=C\C=C(\C)[C@H](O)C[C@H](O)C[C@H](O)C[C@H](O)C[C@H](O)C[C@H](O)C[C@@H]1O
[2]
  Potency: inactive

## O=C(O)CCC/C=C\C[C@H]1[C@@H](/C=C\[C@@H](O)C2Cc3ccccc3C2)[C@H](F)C[C@H]1O
[2]
  Potency: inactive

## N#CCCn1c(=O)c(CCc2ccccc2)nc2cnc(Oc3ccccc3)nc21
[2]
  Potency: 7.94 µM (active)
[3]
  Potency: 2.51 µM (active)

## O=c1[nH]c(SCc2c(Cl)c(Cl)c(Cl)c(Cl)c2Cl)nc(=S)[nH]1
[2]
  Potency: 1.26 µM (active)

## CC[C@@H]1CN2CCc3cc(OC)c(OC)cc3[C@H]2C[C@@H]1C[C@H]1NCCc2cc(OC)c(OC)cc21
[2]
  Potency: inactive

## CC(=O)OCC(=O)[C@@]1(O)CC[C@@H]2[C@@H]3CCC4=CC(=O)CC[C@@]4(C)[C@H]3C(=O)C[C@]21C
[2]
  Potency: inactive

## NC(N)=NCCSSCCN=C(N)N
[2]
  Potency: inactive

## Nc1ccc(CCNc2ncnc3c2ncn3[C@@H]2O[C@@H](CO)[C@H](O)[C@@H]2O)cc1
[1]
  activation: 0.683%

## O=C(O)NCc1ccccc1 (tested in a mixture with another compound)
[1]
  activation: 1.79%

## CC(C)[C@H]1C(=O)C(C(N)=O)=C(O)[C@]2(O)C(=O)C3=C(O)c4c(O)ccc(N(C)C)c4C[C@H]3C[C@@H]12
[4]
  Potency: 2.51 µM (active)

## CCCCCCCCCCCCC/C=C\[C@H](O)[C@H](N)CO
[2]
  Potency: inactive

## N[C@H](CS(=O)O)C(=O)O
[2]
  Potency: inactive

## N[C@@H](C(=O)O)[C@H](O)C(=O)O
[2]
  Potency: inactive

## O=C(Nc1ccccc1)N1CCC2(CC1)CCN(C(=O)c1ccco1)CC2
[3]
  Potency: inactive

## C[C@H]1C[C@@H]2[C@H]3CCC4=CC(=O)C=C[C@@]4(C)[C@@]3(Cl)[C@@H](O)C[C@]2(C)[C@]1(OC(=O)c1ccco1)C(=O)CCl
[5]
  outcome: inactive
[6]; parasite line B
  Potency: 3.16 µM (active)
AS120
  Potency: 3.55 µM (active)
ATS95
  Potency: 3.16 µM (active)
CP203
  Potency: 5.73 µM (active)
CP217
  Potency: 3.98 µM (active)
CP238
  Potency: 3.55 µM (active)
CP252
  Potency: inactive
CP265
  Potency: 3.55 µM (active)
DFO2036
  Potency: 4.47 µM (active)
DIV30
  Potency: 6.42 µM (active)
N140
  Potency: 3.55 µM (active)
P94_40
  Potency: 3.55 µM (active)
PAD
  Potency: 3.98 µM (active)
PC26
  Potency: 6.42 µM (active)
W2
  Potency: 3.61 µM (active)

## O=C(O)[C@H]1C[C@H](C(=O)O)N1
[2]
  Potency: inactive

## CO/N=C(\C(=O)N[C@@H]1C(=O)N2C(C(=O)[O-])=C(C[N+]3(C)CCCC3)CS[C@@H]12)c1csc(N)n1
[5]
  outcome: inactive
[6]; parasite line A
  activity, negative = inhibition: 2.78%
[6]; parasite line B
  activity, negative = inhibition: 10.9%
AS120
  Potency: inactive
ATS95
  Potency: inactive
CP203
  Potency: inactive
CP217
  Potency: inactive
CP238
  Potency: inactive
CP252
  Potency: inactive
CP265
  Potency: inactive
DFO2036
  Potency: inactive
DIV30
  Potency: inactive
N140
  Potency: inactive
P94_40
  Potency: inactive
PAD
  Potency: inactive
PC26
  Potency: inactive
W2
  Potency: inactive

## C[C@@]12CCC(=O)C=C1CC[C@H]1[C@H]3CC[C@](O)(C(=O)CO)[C@]3(C)CC[C@@H]12
[2]
  Potency: inactive

## CCn1cc(C(=O)O)c(=O)c2ccc(Cc3ccccc3)nc21
[2]
  Potency: inactive

## C[C@@H]1C[C@H]2[C@H]3C[C@@H](F)C4=CC(=O)C=C[C@]4(C)[C@@]3(Cl)[C@@H](O)C[C@@]2(C)[C@@H]1C(=O)COC(=O)C(C)(C)C
[5]
  outcome: inactive
[6]; parasite line A
  activity, negative = inhibition: 0.272%
[6]; parasite line B
  activity, negative = inhibition: -10.2%
AS120
  Potency: inactive
ATS95
  Potency: inactive
CP203
  Potency: inactive
CP217
  Potency: inactive
CP238
  Potency: inactive
CP252
  Potency: inactive
CP265
  Potency: inactive
DFO2036
  Potency: inactive
DIV30
  Potency: inactive
N140
  Potency: inactive
P94_40
  Potency: inactive
PAD
  Potency: inactive
PC26
  Potency: inactive
W2
  Potency: 10.7 µM (active)
